Screens deposited in PubChem BioAssay by Center for Chemical Genomics, University of Michigan.
The sample as a whole holds a higher share of hits than the screen did.
Dicer inh: blocks human Dicer maturation of pre-miR-21. Q9UPY3. cat-ELCCA pre-miR-21 Dicer processing, chemiluminescence; active compounds read high. z-score at 25 µM. actives 6% (n = 47,000). AID 1347074; in the data active means z-score above about 3, passing the limit was not always enough;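 further: plate controls were vehicle for no effect and no enzyme for full effect; higher signal means more uncleaved substrate so more Dicer inhibition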
Active calls of the source: *; ! = not active in a repeat.

SMILES	Dicer inh
Cc1cc2nc3c(c(=O)n2[nH]1)CSC3	-3.22
COc1c(Br)csc1C(=O)Nc1cccc(C(F)(F)F)c1	0.56
Cc1ccc(S(=O)(=O)Nc2ccc3[nH]cc(Cl)c3c2)cc1	3.06*
COc1cccc(C2C(C(=O)OCC3CCCO3)=C(C)NC3=C2C(=O)CCC3)c1OC (stereo unspecified)	0.74
COc1ccc(OC)c(C(=O)c2coc3ccc(O)c(CN(C)C)c23)c1	0.83
CNC(=S)N/N=C/c1ccc(OC)c(Br)c1	1.22
CCOc1cc(-c2cc(O)c3c(C)oc(C)c3c(=O)c2)ccc1O	0.83
Cc1ccc(Cc2cn3cc(-c4ccccc4)nc3s2)cc1	-0.16
Cc1c(C)c(NC(=O)/C=C/C(=O)O)c(C)c(C)c1NC(=O)/C=C/C(=O)O	3.55*
Cc1cccn2cc(-c3ccc(NS(=O)(=O)c4ccccc4)cc3)nc12	1.51
Nc1ccc(Cl)c(-c2nc3cc(Cl)ccc3o2)c1	1.81
COc1ccc(NC(=S)NCCNC(=O)OC(C)(C)C)c(OC)c1	-1.47
CCOC(=O)NNc1ncc(C(F)(F)F)cc1Cl	1.42
N#Cc1c(-c2ccccc2)nc(SCc2ccccc2)[nH]c1=O	0.36
O=C1CCC(=O)N1CNc1ccccn1	3.35*
COC(=O)c1sc(N2C(=O)C(O)=C(C(=O)c3cccs3)C2c2ccc(F)cc2)nc1C (stereo unspecified)	1.38
CC1(C(=O)O)C2C=CC3(CN(c4ccccc4)C(=O)C31)O2 (stereo unspecified)	5.33*
O=C(NCc1cccs1)c1nc2ncccn2n1	-0.35
O=C(c1ccncc1)N(c1ccc2oc(=O)sc2c1)S(=O)(=O)c1cccs1	5.53*
Brc1ccc2c(c1)C1CC(c3ccccc3)=NN1C(c1cccnc1)O2 (stereo unspecified)	1.04
Cc1cccc(OCC(O)Cn2c(C)nc3ccccc32)c1 (stereo unspecified)	-1.07
COc1ccc(C2C3=C(CCCC3=O)Nc3ncnn32)cc1OC (stereo unspecified)	-0.52
COc1ccc(C2C3=C(CC(c4ccco4)CC3=O)Nc3nc4ccccc4n32)cc1 (stereo unspecified)	3.13*
CCCCCCCC(=O)Nc1nc2c(s1)CCc1cc(OC)ccc1-2	0.09
O=c1nc(-c2ccccc2)c2ccccc2[nH]1	6.58
SMILES	Dicer inh
COc1ccccc1Nc1n[nH]c(C)c1[N+](=O)[O-]	1.93
COc1ccc(CCNS(=O)(=O)c2ccc(-c3csc(C)n3)s2)cc1OC	-0.24
CCCCOc1c(Nc2cccc(OC)c2)c(=O)c1=O	8.65
COC(=O)c1sc(N2CCCC2)c(C#N)c1-c1cccs1	-2.21
CCCC(=O)N(c1ccc2oc(=O)sc2c1)S(=O)(=O)c1ccc(F)cc1	-1.65
Cc1ccc(Cn2[nH]nnc2=S)cc1	-2.61
CN(C)CCN1C(=O)C(=O)/C(=C(\O)c2ccc(F)cc2)C12C(=O)N(C)c1ccccc12 (stereo unspecified)	2.69
O=C(CC1SC(=Nc2ccccc2)NC1=O)Nc1ccccc1Cl (stereo unspecified)	-0.66
Cc1cc2ncc(-c3ccnc(=S)[nH]3)c(C)n2n1	-0.88
Clc1ccccc1SCSc1ccccc1Cl	1.68
CCCCN1Cc2c(n(CC(N)=O)c3cc(-c4ccccc4)nn3c2=O)C1=O	-0.98
CSc1ccc(C2Nc3ccc(C)cc3-c3cc(C)nn32)cc1 (stereo unspecified)	-0.31
CCC(Nc1n[nH]c(=O)[nH]c1=O)C(=O)OC (stereo unspecified)	3.22*
C=CCN(CC=C)S(=O)(=O)c1ccc(C(=O)N2CCCC2)cc1	1.63
CCOC(=O)C1CCN(/C=C(\C#N)S(=O)(=O)c2ccc(Cl)cc2)CC1	1.77
Cc1ccc(C(=O)COC(=O)c2ccc3nc(C)c(C)nc3c2)cc1	-0.11
O=C(O)CCc1nc2ccc(C(=O)O)cc2[nH]1	3.66*
Cc1cccc(Cn2nc(C(C)(C)C)cc2-c2nnc(SCC(=O)O)n2C2CCCCC2)c1	0.88
CCOC(=O)C(=O)c1csc(NC(=O)c2ccco2)n1	0
Clc1ccc(C2N(Cc3ccccc3)CCC3CCCCN32)cc1Cl (stereo unspecified)	-0.15
O=C1ON(c2ccccc2)C(c2ccc3c(c2)OCO3)N1c1ccccc1 (stereo unspecified)	3.21*
CC(=O)NC(NCc1ccc(F)cc1)(C(F)(F)F)C(F)(F)F	-1.08
Nc1nc2c(nc(NCCCN3CCOCC3)n2[C@H]2O[C@@H](CO)[C@H](O)[C@@H]2O)c(=O)[nH]1	3.48*
CCOc1cc(C2c3c(oc4ccccc4c3=O)C(=O)N2c2ccccn2)ccc1O (stereo unspecified)	2.7
O=c1[nH]c(=O)n(-c2ccc(F)cc2)c2c1CN(CCCc1ccccc1)CN2	-1.39
SMILES	Dicer inh
CN(NC1OC(=O)c2ccccc21)c1ccccc1[N+](=O)[O-] (stereo unspecified)	3.21*
O=C(NC(=S)N1CCCCC1)c1ccccc1	1.36
CN(C)CCNC(=O)c1cc2ccccc2[nH]1	0.99
Cc1cccc(Cl)c1NC(=S)Nc1cccc(C(F)(F)F)c1	-1.9
CN(C)c1ccncc1C(O)C(F)(F)F (stereo unspecified)	0.81
CCCCc1c(COC)nc(N)[nH]c1=O	0.11
Cc1ccccc1-c1c(C)oc2c(CN(C)C)c(O)ccc2c1=O	1.13
O=C(Nc1ccccc1)OC1CN(C(c2ccccc2)c2ccccc2)C1	-0.21
C=CCN1C(=O)C2(/C(=C(/O)c3ccc(C)c(F)c3)C(=O)C(=O)N2CCCN(C)C)c2ccccc21 (stereo unspecified)	0.17
CCOc1ccc(C2C(C(=O)OCc3ccccc3)=C(C)N=C3SC(C)C(=O)N32)cc1OCC (stereo unspecified)	-0.38
Cn1c(=O)[nH]c(=O)c2c1nc(NCc1ccco1)n2Cc1ccc(F)cc1	-2.74
O=C(CSCCc1ccccn1)Nc1ccccc1Br	1.35
O=C1CC(c2nc3ccccc3n2Cc2ccc(Cl)cc2)CN1c1ccccc1 (stereo unspecified)	5.91*
Cc1cc(C)c2nc(-c3ccc(C(F)(F)F)cc3)oc(=O)c2c1	-1.29
CCOc1cccc(C(Nc2ccccn2)c2ccc3ccc(C)nc3c2O)c1 (stereo unspecified)	-0.34
C=CCOc1cc(=O)[nH]c2ccccc12	4.68*
NC(=O)C1CCN(C(=O)CCC(=O)O)CC1	3.5*
CCCCSC1=C(C#N)C(=O)NC(c2ccc(C(=O)O)cc2)S1 (stereo unspecified)	-1.35
O=c1[nH]c2ccc([N+](=O)[O-])cc2nc1/C=C(\O)c1ccccc1	23.8*
